# In PubChem BioAssay (Tox21):
# Values joined by “and” are separate entries in the source; they are usually repeats but may differ in a detail not shown here. Identical values can stand only once. Records with an inconclusive call do not appear. Where a call stands in place of a potency, no number is given. Where a structure was tested more than once in an assay, its records may differ in their call. Active and inactive are the calls of the source. Unless noted, calls come from the whole dose curve; as a rule, active = well fitted curve in the direction sought with a large enough effect in the repeat runs; inconclusive = weak or mixed curves; inactive = no such curve, though single readings can be large; an effect the other way counts as inactive or inconclusive.
# Experiments:
# [1] = qHTS assay to identify small molecule antagonists of the estrogen related receptor (ERR) signaling pathway from Tox21 library - cell viability counter screen (AID 1224834); note: nearly all actives have a fitted effect of over 30% in size; note: potency is the fitted concentration of half-maximal effect
# Outline: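 Fluorescence from CellTiter-Fluor gives the viability read-out, taken 30 min after reagent addition. Before that, ERR cells seeded 6 h earlier were incubated with compounds for 17.5 h at 37 C.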
# [2] = molecular target: Luciferin 4-monooxygenase (Photinus pyralis) (UniProt P08659); assay: qHTS assay to identify small molecule inhibitors of firefly luciferase (AID 1224835); note: nearly all actives have a fitted effect of over 25% in size; note: potency is the fitted concentration of half-maximal effect
# Sequence of Luciferin 4-monooxygenase (Photinus pyralis) (P08659 whole entry, looked up): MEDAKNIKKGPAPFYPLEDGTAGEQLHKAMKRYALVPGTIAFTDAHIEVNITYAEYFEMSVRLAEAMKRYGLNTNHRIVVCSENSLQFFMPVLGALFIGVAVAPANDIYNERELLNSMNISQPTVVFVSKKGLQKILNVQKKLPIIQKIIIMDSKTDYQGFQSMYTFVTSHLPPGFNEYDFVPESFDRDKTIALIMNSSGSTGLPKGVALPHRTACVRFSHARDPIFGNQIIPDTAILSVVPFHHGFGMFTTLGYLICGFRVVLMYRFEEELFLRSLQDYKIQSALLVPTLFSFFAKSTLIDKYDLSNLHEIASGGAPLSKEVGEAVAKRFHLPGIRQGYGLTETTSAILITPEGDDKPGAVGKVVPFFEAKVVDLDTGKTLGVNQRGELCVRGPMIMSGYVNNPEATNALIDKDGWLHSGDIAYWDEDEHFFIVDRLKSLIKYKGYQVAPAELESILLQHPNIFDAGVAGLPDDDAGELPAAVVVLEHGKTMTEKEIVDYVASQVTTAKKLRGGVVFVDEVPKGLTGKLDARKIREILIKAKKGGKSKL
# Outline: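 Inhibition of purified Photinus luciferase is measured by luminescence. Substrate levels (D-luciferin, ATP) sit at their KM values. Each compound is tested in a concentration series.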
# [3] = molecular target: Nuclear receptor subfamily 1 group I member 3 (Homo sapiens) (UniProt Q14994); assay: qHTS assay to identify small molecule agonists of the constitutive androstane receptor (CAR) signaling pathway (AID 1224839); note: nearly all actives have a fitted effect of over 15% in size; note: potency is the fitted concentration of half-maximal effect
# Sequence of Nuclear receptor subfamily 1 group I member 3 (Homo sapiens) (Q14994 whole entry, looked up): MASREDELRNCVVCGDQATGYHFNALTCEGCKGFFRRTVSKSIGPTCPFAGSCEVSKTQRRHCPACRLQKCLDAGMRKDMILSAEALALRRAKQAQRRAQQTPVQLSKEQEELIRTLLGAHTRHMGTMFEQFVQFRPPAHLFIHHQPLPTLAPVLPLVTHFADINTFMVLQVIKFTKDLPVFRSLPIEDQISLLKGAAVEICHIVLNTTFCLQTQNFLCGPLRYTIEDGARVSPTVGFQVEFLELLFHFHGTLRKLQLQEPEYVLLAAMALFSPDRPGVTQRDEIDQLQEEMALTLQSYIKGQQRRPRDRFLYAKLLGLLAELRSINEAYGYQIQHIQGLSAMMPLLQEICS
# Outline: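 Luminescence read-out (ONE-Glo, 30 min, room temperature) from double-stable HepG2-CYP2B6-hCAR cells exposed 24 h to 15-point compound series in presence of 0.75 uM PK11195 final.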
# [4] = qHTS assay to identify small molecule antagonists of the estrogen related receptor signaling pathway with the pleiotropic PPARgamma coactivator (PGC) from Tox21 10K library - cell viability counter screen (AID 1224840; active = well fitted cell-killing curve with a large enough effect in the repeat runs, not every such curve was filed as active; note: nearly all actives have a fitted effect of over 40% in size; note: potency is the fitted concentration of half-maximal effect)
# Outline: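 PGC/ERR cells, 2,000/well; 6 h pre-incubation 37 C/5% CO2; cpd in DMSO via pin tool; 17.5 h 37 C; CellTiter-Fluor, 30 min; fluorescence.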
# [5] = qHTS assay to identify small molecule agonists of the estrogen related receptor signaling pathway with the pleiotropic PPARgamma coactivator (PGC) from Tox21 10K library (AID 1224842); note: nearly all actives have a fitted effect of over 15% in size
# Outline: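 Luminescence from One-Glo (30 min, room temperature) measured after PGC/ERR cells had 18 h at 37 C with pinned compound (23 nL in DMSO). Cells had been seeded at 2,000 per well and pre-incubated 6 h.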
# [6] = molecular target: Thyrotropin receptor (Homo sapiens) (UniProt P16473); assay: qHTS assay to identify small molecule agonists of the thyroid stimulating hormone receptor (TSHR) signaling pathway (AID 1224843; calls by dose curve; note: nearly all actives have a fitted effect of over 45% in size; note: potency is the fitted concentration of half-maximal effect)
# Sequence of Thyrotropin receptor (Homo sapiens) (P16473 whole entry, looked up): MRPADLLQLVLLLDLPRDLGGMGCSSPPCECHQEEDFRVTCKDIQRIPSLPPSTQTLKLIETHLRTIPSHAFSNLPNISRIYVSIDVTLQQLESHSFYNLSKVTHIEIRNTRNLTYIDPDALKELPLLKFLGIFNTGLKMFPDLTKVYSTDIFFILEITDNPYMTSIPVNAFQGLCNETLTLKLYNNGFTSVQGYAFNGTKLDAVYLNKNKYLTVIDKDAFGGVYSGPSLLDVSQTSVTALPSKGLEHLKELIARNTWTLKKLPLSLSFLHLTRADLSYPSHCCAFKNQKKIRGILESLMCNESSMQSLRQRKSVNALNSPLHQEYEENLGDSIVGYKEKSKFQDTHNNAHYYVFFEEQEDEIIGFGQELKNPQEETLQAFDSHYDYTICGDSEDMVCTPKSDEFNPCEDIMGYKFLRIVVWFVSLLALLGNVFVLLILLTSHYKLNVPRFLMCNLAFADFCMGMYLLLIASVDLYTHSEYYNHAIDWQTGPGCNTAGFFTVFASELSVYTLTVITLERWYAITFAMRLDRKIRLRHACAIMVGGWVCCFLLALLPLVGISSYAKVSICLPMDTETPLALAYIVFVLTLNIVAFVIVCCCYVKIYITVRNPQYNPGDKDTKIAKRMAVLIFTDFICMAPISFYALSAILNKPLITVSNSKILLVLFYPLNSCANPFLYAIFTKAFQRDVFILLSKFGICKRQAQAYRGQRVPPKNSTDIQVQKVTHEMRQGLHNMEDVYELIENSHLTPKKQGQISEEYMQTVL
# Outline: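 Screening of the Tox21 10K collection used HEK293 cells engineered with TSHR at 800 cells per well. After a 30-min room-temperature compound exposure, HTRF cAMP reagents were added and fluorescence recorded 1 h later.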
# [7] = qHTS assay to identify small molecule antagonists of the estrogen related receptor signaling pathway with the pleiotropic PPARgamma coactivator (PGC) from Tox21 10K library (AID 1224841; call rule not given here; note: actives are mostly falling curves and most rising ones were filed inactive; nearly all actives have a fitted effect of over 50% in size; note: potency is the fitted concentration of half-maximal effect)
# Outline: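 PGC/ERR cell line, 2,000 cells/well; 6 h pre-incubation 37 C/5% CO2; compounds (DMSO) pinned in; 18 h, 37 C; One-Glo, 30 min RT; luminescence.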
# [8] = qHTS assay to identify small molecule antagonists of the constitutive androstane receptor (CAR) signaling pathway - cell viability counter screen (AID 1224837); note: nearly all actives have a fitted effect of over 45% in size; note: potency is the fitted concentration of half-maximal effect
# Outline: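 HepG2-CYP2B6-hCAR cells, 2500/well, 4 hr pre-incubation; compound titration, 15 conc.; CITCO 50 nM final; 23 hr, 37 C/5% CO2; CellTiter-Fluor, fluorescence intensity.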
# [9] = molecular target: Nuclear receptor subfamily 1 group I member 3 (Homo sapiens) (UniProt Q14994); assay: qHTS assay to identify small molecule antagonists of the constitutive androstane receptor (CAR) signaling pathway (AID 1224838);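 note: HepG2 cells stably expressing hCAR with CYP2B6 luciferase reporter stimulated by CITCO; nearly all actives have a fitted effect of over 40% in size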; note: potency is the fitted concentration of half-maximal effect
# Outline: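 HepG2-CYP2B6-hCAR cells; 4 h pre-incubation; cpd (15 conc) + CITCO 50 nM final; 24 h, 37 C/5% CO2; ONE-Glo, luminescence.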
Compound,Potency [1],Potency [2],Potency [3],Potency [4],Potency [5],Potency [6],Potency [7],Potency [8],Potency [9]
O=C(O)c1ccc(Cl)c(Cl)c1,inactive,inactive,inactive,inactive,inactive,inactive,–,–,–
Clc1ccccc1C(c1ccccc1)(c1ccccc1)n1ccnc1,27.3 µM (active) and 11.9 µM (active),inactive,–,17.2 µM (active),inactive,–,5.45 µM (active) and 9.44 µM (active),–,–
O=C(Nc1cccc([N+](=O)[O-])c1)c1cc2ccccc2cc1O,4.33 µM (active),1.59 µM (active),2.43 µM (active),3.86 µM (active),inactive,inactive,–,9.69 µM (active),–
NC(=O)C1(N2CCCCC2)CCN(CCCN2c3ccccc3CCc3ccc(Cl)cc32)CC1,29.8 µM (active),inactive,inactive,26.6 µM (active),–,–,–,–,–
Nc1ccccc1O,60.3 µM (active),inactive,24 µM (active),–,inactive,inactive,–,–,inactive
Oc1ccc(Cl)cc1Sc1cc(Cl)ccc1O,30.6 µM (active) and 26.6 µM (active),inactive,inactive,–,inactive,–,13.7 µM (active) and 10.6 µM (active),–,68.5 µM (active)
Oc1ccc(N=Nc2ccccc2)cc1,49.2 µM (active),9.06 µM (active),27.7 µM (active),27.7 µM (active),–,49.2 µM (active),–,–,inactive
ON=C1CCCC1,25.2 µM (active),inactive,–,–,inactive,–,63.3 µM (active),–,inactive
O=C(NOCC1CC1)c1ccc(F)c(F)c1Nc1ccc(I)cc1Cl,18.8 µM (active),inactive,–,–,inactive,–,11.9 µM (active),inactive,–
O=S1(=O)CC(Cl)(Cl)C(Cl)(Cl)C1,15.4 µM (active),inactive,–,9.69 µM (active),inactive,–,–,8.63 µM (active),–
O=C1c2c(O)ccc(Nc3ccc(CCO)cc3)c2C(=O)c2c([N+](=O)[O-])ccc(O)c21,38.6 µM (active),17.8 µM (active),27.3 µM (active),–,–,–,–,–,inactive
CS(=O)(=O)CCNCc1ccc(-c2ccc3ncnc(Nc4ccc(OCc5cccc(F)c5)c(Cl)c4)c3c2)o1,6.68 µM (active),inactive,inactive,33.5 µM (active),inactive,inactive,–,–,inactive
COc1ccc(CN2CCN(C(c3ccc(F)cc3)c3ccc(F)cc3)CC2)c(OC)c1OC,13.3 µM (active),inactive,inactive,26.6 µM (active),inactive,–,–,–,–
CC[C@H]1O[C@]2(CC[C@@H]1C)C[C@@H]1C[C@@H](C/C=C(\C)C[C@@H](C)/C=C/C=C3\CO[C@@H]4[C@H](O)C(C)=C[C@@H](C(=O)O1)[C@]34O)O2,60.6 µM (active),inactive,inactive,60.6 µM (active),inactive,inactive,–,60.6 µM (active),–
CC(C)n1nc(-c2cc3cc(O)ccc3[nH]2)c2c(N)ncnc21,1.33 µM (active),inactive,inactive,–,inactive,–,0.211 µM (active),–,15 µM (active)
Clc1ccc(C(Cn2ccnc2)OCc2ccc(Sc3ccccc3)cc2)c(Cl)c1 (centres undefined),inactive,inactive,inactive,inactive,–,inactive,–,inactive,–
CN1CCC(Nc2ncc3ncnc(Nc4ccc(F)c(Cl)c4)c3n2)CC1,26.6 µM (active),inactive,inactive,–,–,inactive,inactive,–,–
CCCC(c1cc(C(C)(C)C)c(O)cc1C)c1cc(C(C)(C)C)c(O)cc1C,19.6 µM (active),inactive,inactive,22 µM (active),inactive,–,24.6 µM (active),31 µM (active),–
Cc1cccc2c1cc1ccc3cccc4ccc2c1c34,inactive,inactive,15.7 µM (active),inactive,inactive,–,–,–,–
COCCCC/C(=N\OCCN)c1ccc(C(F)(F)F)cc1,inactive,inactive,inactive,inactive,inactive,inactive,2.98 µM (active),–,inactive
CC(C)(C)CC(C)(C)c1ccc(O)c(Cc2ccc(Cl)cc2Cl)c1,23.7 µM (active),inactive,inactive,29.8 µM (active),–,–,–,–,–
CC1=C(C(=O)OC(C)C)C(c2cccc([N+](=O)[O-])c2)C(C(=O)OC2CN(C(c3ccccc3)c3ccccc3)C2)=C(N)N1 (centres undefined),29.8 µM (active),inactive,inactive,29.8 µM (active),inactive,–,–,–,–
Cc1cc(C2CCCCC2)n(O)c(=O)c1,9.44 µM (active),inactive,–,26.6 µM (active),–,inactive,–,29.8 µM (active),–
CCCCCCCCCCCCc1ccc(O)cc1,54.5 µM (active),inactive,–,48.6 µM (active),inactive,–,54.5 µM (active),–,–
NC(=NCCCCCCN=C(N)/N=C(\N)Nc1ccc(Cl)cc1)/N=C(\N)Nc1ccc(Cl)cc1,54.2 µM (active) [middle of 4 runs],inactive,–,54 µM (active) [middle of 4 runs],–,inactive,–,–,60.8 µM (active) and inactive
